The sample as a whole holds a higher share of hits than the screen did.
FBPA Giardia inh = inhibitors of Giardia lamblia fructose-1,6-bisphosphate aldolase | purified Giardia FBPA | Potency, µM (top dose mostly 59.6 µM), hits mostly inhibitors | 290,000 tested, 0.71% active | AID 2451 | A8B2U2; note: nearly all actives have a fitted effect of over 55% in size
Target sequence (A8B2U2 whole entry, looked up): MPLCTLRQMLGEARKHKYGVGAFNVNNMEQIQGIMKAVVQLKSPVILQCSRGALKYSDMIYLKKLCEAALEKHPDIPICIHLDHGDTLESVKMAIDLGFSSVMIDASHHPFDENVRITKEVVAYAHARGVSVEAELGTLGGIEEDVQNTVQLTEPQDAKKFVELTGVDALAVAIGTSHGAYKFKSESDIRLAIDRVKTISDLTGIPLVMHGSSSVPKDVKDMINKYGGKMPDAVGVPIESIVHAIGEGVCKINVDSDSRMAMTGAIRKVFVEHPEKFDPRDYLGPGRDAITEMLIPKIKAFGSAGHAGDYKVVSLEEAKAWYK
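40 nM FBPA preincubated 10 min at RT with compound (up to 57.5 uM final), then substrate plus GAPDH/TPI/NAD/arsenate coupling and diaphorase/resazurin added. Fluorescence read after 20 min at RT, 525/598 nm.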
CHX counter = counter-screen for Shiga toxin inhibitors: cycloheximide protein synthesis inhibition; cell reporter, cycloheximide protein synthesis inhibition counterscreen; max response, %; 300,000 tested, 12% active; AID 2314; in the data active = max response mostly above about 13%, no sharp cut-off; inactive = mostly below about 14%; note: read at 38.3 µM for the half of the compounds with a filed dose
LmPK inhibitor = LmPK (Leishmania mexicana) enzyme inhibition | AID 1721 | Potency, µM (titrated, usually from 57.5 µM), actives largely listed as inhibitors | purified LmPK, Kinase-Glo ATP luminescence, 1 h | Q27686 | 290,000 tested, 0.37% active
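ATP generated from ADP (0.1 mM) and PEP (0.5 mM) by 0.1 nM LmPK over 1 h at room temperature (pH 7.2 imidazole buffer) was detected by coupled luciferase luminescence. Values were normalized to uninhibited and no-enzyme wells.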
Sm TGR inh = blocks Schistosoma mansoni thioredoxin glutathione reductase; purified TGR, DTNB reduction, TNB absorbance 405 nm; Potency, µM (top dose mostly 114 µM), actives largely listed as inhibitors; 360,000 tested, 3% active; AID 485364; note: nearly all actives have a fitted effect of over 60% in size
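Kinetic colorimetric format: TGR-catalysed, NADPH-driven DTNB reduction monitored via TNB absorbance. Enzyme dispensed at 20 nM; compound exposure 15 min at room temperature before reaction start.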
TbPYK inhibitor = inhibitors of Trypanosoma brucei pyruvate kinase | Q57TT1 | TbPYK enzyme, Kinase-Glo Plus ATP luminescence, 45 min | Potency, µM (series often up to 76.8 µM), usual class: inhibitors | 410,000 tested, 0.12% active | AID 624173; note: nearly all actives have a fitted effect of over 50% in size
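TbPYK + substrate in 50 mM TEA pH 7.2, 100 mM KCl, 10 mM MgCl2, 0.05% BSA, 0.01% Tween-20; cpd pinned; ADP 130 uM final; 45 min RT; Kinase-Glo Plus 10 min; luminescence endpoint.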
Shiga toxin inh = inhibitors of Shiga toxin in Vero cells; inhibition, % at 38.7 µM; Vero cells, Shiga toxin protein synthesis inhibition reporter; 290,000 tested, 9.2% active; in the data active = inhibition mostly above about 28%, no sharp cut-off; inactive = mostly below about 43%
Numbers stand for hits; . = inactive; ? = inconclusive; / = not tested or not shown. Unless noted, calls come from the whole dose curve; as a rule, active = well fitted curve in the direction sought with a large enough effect; inconclusive = small, poorly fitted or top-dose-only effect, or another doubt; inactive = no such curve, though single readings can be large; an effect the other way counts as inactive or inconclusive.

SMILES | FBPA Giardia inh | CHX counter | LmPK inhibitor | Sm TGR inh | TbPYK inhibitor | Shiga toxin inh
CN(C)C(=O)c1ccc(NC(=O)c2ccc(-c3ccc(Cl)cc3)o2)cc1 | / | / | / | 31.6µM | . | /
NC(CSC1(c2ccc(Cl)cc2)c2ccccc2-c2ccccc21)C(=O)O (stereo not drawn) | / | / | / | / | . | /
Cc1ccc(C(C)C)c(OCC(=O)NNCC(=O)Nc2cccc(F)c2)c1 | / | / | / | / | . | /
COc1ccc(Cc2nc3ccc(C(=O)N4CCCCC4CO)cc3o2)cc1OC (stereo not drawn) | / | / | / | / | . | /
CC(C)C[C@H](NC(=O)[C@H](Cc1ccccc1)C[C@@H](O)[C@H](Cc1ccccc1)NC(=O)OC(C)(C)C)C(=O)N[C@@H](Cc1ccccc1)C(N)=O | . | . | / | / | / | .
CCN(Cc1ccccc1)C(=O)c1cc2c(s1)-c1c(C)cccc1OC2 | / | / | / | . | . | /
CC1CCN(c2ccc(NC(=S)NC(=O)c3ccco3)cc2)CC1 | . | 19.0 | . | ? | . | 72.3
CC(=O)c1ccc(NC(=O)C2CC(c3ccc(F)cc3)=NO2)cc1 (stereo not drawn) | . | . | . | . | . | .
CC1(C)CC(=O)C(N=Nc2ccc3ncsc3c2)=C(O)C1 | . | 29.0 | . | . | . | 48.7
O=C(NC1CC1)c1ccc2snnc2c1 | . | . | . | / | . | .
O=C(/C(=C/O)N=Nc1ccccc1)c1cccs1 | . | 39 | . | . | . | .
O=Nc1c(O)[nH]c2ccc(Cl)c(Cl)c12 | / | / | / | / | . | /
NC(=O)C(=CNc1nc(-c2ccc(Cl)c(Cl)c2)cs1)C(N)=O | 18µM | . | . | 2.2µM | / | .
Cc1nnc(NC(=O)c2ccccc2F)s1 | . | 17.5 | . | . | . | 35.8
Cc1ccnc2c1ccc1cccnc12 | / | / | / | ? | . | /
COc1ccccc1NC(=O)c1ccc2c(c1)nnn2C | . | . | . | / | . | .
CC1CCN(c2ccc(-c3ccc(NC(=O)C(F)(F)F)cc3)nn2)CC1 | . | 36 | . | . | . | 41
CN1C(=O)[C@H]2[C@@H](c3ccc(C(F)(F)F)cc3)N[C@]3(CCCN(Cc4cccn4C)C3=O)[C@H]2C1=O | / | / | / | / | . | /
COC/C=C/C1=CC2=CC(=O)C(C)(OC(=O)c3cccs3)C(=O)C2=CO1 (stereo not drawn) | . | / | / | / | / | /
CN1CCN(C(=O)c2cccc3c(-c4ccc(F)c(F)c4)coc23)CC1 | / | / | / | / | . | /
O=C(Nn1cnc2ccccc2c1=O)c1cccc(Cl)c1 | . | 43.6 | . | . | . | .
Cc1ccnc(NC(=O)c2oc3ccccc3c2C)c1 | / | / | / | . | . | /
Cc1cccc(/C(N)=N/OC(=O)c2ccc(F)cc2)c1 | . | 73.0 | 4.47µM | . | ? | 85.9
COCC1CCCCN1Cc1cn[nH]c1-c1ccc2cc(OC)ccc2c1 (stereo not drawn) | . | 19 | . | . | . | 32
Nc1ccc2nc(-c3ccc(-c4nc5ccc(N)cc5[nH]4)cc3)[nH]c2c1 | . | . | . | . | . | .
SMILES | FBPA Giardia inh | CHX counter | LmPK inhibitor | Sm TGR inh | TbPYK inhibitor | Shiga toxin inh
Cc1ccc(OCCNC(=O)c2ccco2)cc1C | . | 17 | . | . | . | 74
O=c1[nH]c(-c2ccccc2)nnc1-c1ccccc1 | . | 18.1 | . | . | . | .
CCOC(=O)CSc1cccc2cccnc12 | . | . | . | . | . | 53.3
COc1ccc2oc(C(=O)OCC(=O)N3CCCC3=O)c(C)c2c1 | / | / | / | . | . | /
CC(=O)c1cccc(Nc2nc(N3CCOCC3)nc(N3CCOCC3)n2)c1 | / | . | . | . | . | .
Cc1cc(C(=O)c2ccccc2)c(NC(=O)CCl)s1 | . | . | . | 7.9µM | . | .
CC(C)OC(=O)Cc1nc2sc(-c3ccccc3)cc2c(=O)[nH]1 | . | 60.6 | . | . | . | 69.4
C/C(=N/NC(=O)c1ccc2c(c1)OCO2)c1ccc(NC(=O)C(F)(F)F)cc1 | . | 41.2 | . | . | . | 35.6
CC(C)C(=O)Nc1ccc(C(=O)Nc2nnc(C(C)C)s2)cc1 | . | . | . | . | . | 44
CCCCn1c(O)c(C(CC)=NCCN2CCCCC2)c(=O)[nH]c1=O | . | . | . | 10µM | . | .
Cc1noc(C)c1C(=O)Nc1cc(S(=O)(=O)N2CCCCC2)ccc1N(C)C | / | / | / | . | . | /
Cc1ccccc1NC(=S)c1ccc2ccccc2n1 | . | 48 | . | 50µM | . | 97
CCC(CC)c1nnc(NC(=O)C2CCCO2)s1 (stereo not drawn) | . | 18.6 | . | . | . | .
COc1ccc(NC(=O)c2nnn(CC(=O)Nc3cccc(C)c3C)c2N)c(OC)c1 | / | / | / | . | . | /
Cc1cc(NC(=O)c2ccoc2C)ccc1Br | / | / | / | . | . | /
CN1CCc2ccc3c4c2[C@]1(C)Cc1cccc(c1-4)OCO3 | ? | . | / | / | / | .
O=C1c2ccccc2C(Nc2ccc3c(c2)OCCO3)N1Cc1ccc2c(c1)OCO2 (stereo not drawn) | . | 31 | . | . | . | 62
O=C(CSc1nc(=O)n2ccccc2n1)N1CCCc2ccccc21 | / | / | / | . | . | /
CCN(C(=O)COC(=O)c1ccc(C=O)cc1)c1c(N)n(Cc2ccccc2)c(=O)[nH]c1=O | / | / | / | . | . | /
CC(=O)N1CC(O)CC1C(=O)O (stereo not drawn) | / | / | / | / | . | /
COc1ccc2cc(C(=O)NCc3ccco3)c(=Nc3ccc(C(=O)O)cc3)oc2c1 | . | 55 | . | . | . | 112
Cc1cc(/C=C2\SC(=O)N(C)C2=O)c(C)n1-c1ccc(O)cc1 | . | 34 | . | . | . | 51
Cc1cc(C(=O)COC(=O)c2ccc(N)c([N+](=O)[O-])c2)c(C)n1Cc1ccc2c(c1)OCO2 | . | . | . | . | . | .
CCCn1cc(NC(=O)c2cc(-c3ccccc3)on2)cn1 | . | 35.0 | . | . | . | 67.7
O=C1c2ccccc2NC(c2ccccc2O)N1c1ccc(F)cc1 (stereo not drawn) | . | 67 | . | . | . | 56
Cc1ccc(/C=N/Nc2nnc(Cl)c3ccccc23)cc1 | . | 46 | . | . | . | 46
CC1CCN(C(=O)c2[nH]cnc2C(=O)N2CCN(c3ccccc3)CC2)CC1 | / | / | / | . | . | /
COc1ccc(S(=O)(=O)NCCc2sc(-c3ccccc3)nc2C)cc1F | / | / | / | . | . | /
CN1CCn2cnc(C(=O)N[C@@H](Cc3ccccc3)C(=O)OC(C)(C)C)c2C1=O | / | / | / | / | . | /
Cc1ccc2nc3c(nc2c1)-c1ccccc1C3=O | . | 19.6 | . | . | . | 32.0
